CYP2C9 act = increases human cytochrome P450 2C9 activity; 96,000 tested, 1.4% active; activation factor at 5 µM; AID 1024; recombinant CYP2C9, luciferin-H conversion, luminescence; hits give high values; factor 1 = untreated enzyme, 0 = blocked; P11712;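 active = activation factor of 2 or more for CYP2C9 at a 5 µM dose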;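 also: 0 = sulfaphenazole-blocked wells and 1 = vehicle-only wells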
Target sequence (P11712 whole entry, looked up): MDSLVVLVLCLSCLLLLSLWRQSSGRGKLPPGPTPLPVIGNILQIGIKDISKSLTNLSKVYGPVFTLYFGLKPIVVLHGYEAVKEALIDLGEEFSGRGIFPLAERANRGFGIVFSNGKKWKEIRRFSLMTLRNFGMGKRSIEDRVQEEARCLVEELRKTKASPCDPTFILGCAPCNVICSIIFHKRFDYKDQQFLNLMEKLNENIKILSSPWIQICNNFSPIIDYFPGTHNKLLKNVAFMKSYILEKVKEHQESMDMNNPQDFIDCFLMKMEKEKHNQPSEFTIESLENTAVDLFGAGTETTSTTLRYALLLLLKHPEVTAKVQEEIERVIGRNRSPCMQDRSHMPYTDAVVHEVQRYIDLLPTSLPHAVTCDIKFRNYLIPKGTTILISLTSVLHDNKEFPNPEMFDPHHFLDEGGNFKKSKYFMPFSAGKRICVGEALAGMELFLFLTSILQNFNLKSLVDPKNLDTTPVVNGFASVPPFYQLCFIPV
CYP2C19 activ = activators of human cytochrome P450 2C19; P33261; recombinant CYP2C19, luciferin-H EGE luminescence; hits give high values; 0 = fully inhibited enzyme, 1 = untreated enzyme; activation factor at 5 µM; 96,000 tested, under 10 active; AID 1025;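 active = activation factor of at least 2 at 5 µM in the primary screen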;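 also: 0 = wells with 2.5 mM tranylcypromine and 1 = vehicle-only wells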
CYP2C9 inhib = human CYP2C9 inhibition | P11712 | CYP2C9 Supersomes, luciferin-H conversion, luminescence | inhibition, % at 5 µM | 96,000 tested, 20% active | AID 777;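 active = blocking of liver enzyme CYP2C9 beyond about 50% at 5 µM, limit read from the data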
CYP2C19 inh = inhibitors of human CYP2C19; CYP2C19 Supersomes, luciferin-H EGE luminescence, 30 min; inhibition, % at 5 µM; 96,000 tested, 21% active; AID 778; P33261;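 active = CYP2C19 inhibition above a set limit at 5 µM in the primary screen, cut at about 50% in these data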;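 also: plate controls were negative control wells for no effect and 2.5 mM tranylcypromine positive control for full effect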
EphB4 ephrin blk = EphB4-ephrin-B2 interaction antagonism | P54760 | EphB4 LBD / TNYL-RAW-Alexa532 peptide, fluorescence polarization | inhibition, % at 7 µM | 97,000 tested, 0.15% active;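 active = inhibition above the screen-wide mean inhibition plus 3 SD, cut at about 15% in these data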;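 also: 0% = DMSO wells and 100% = excess unlabeled TNYL-RAW peptide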
Numbers without * were called inactive; . = no result shown. The list is not random: actives were taken first. Their share in the collection is about 27%.

SMILES	CYP2C9 act	CYP2C19 activ	CYP2C9 inhib	CYP2C19 inh	EphB4 ephrin blk
Cc1ccc(S(=O)(=O)N2CCOCC2)cc1C(=O)NCc1ccco1	1	0.9	1	12	10
O=S(=O)(Cc1cc(Oc2ccccc2)nc(-c2ccccc2)n1)c1ccccc1	0.4	0.4	61*	59*	0
COc1ccccc1S(=O)(=O)Nc1cccc(-c2nnc3n2CCCCC3)c1	0.9	0.9	12	8	6
N/C(Cc1ccc(Cl)cc1)=N\OC(=O)c1cccc2ccccc12	2*	0.9	-103	12	5
O=c1c2ccccc2nc(-c2ccccc2)n1Cc1ccc(Cl)cc1	0.2	0.2	82*	77*	3
CCOC(=O)Cn1c(-c2ccccn2)nc2ccccc21	1	0.5	1	51*	-8
CCn1c(CCC(=O)Nc2cc(F)ccc2C)nc2cc(S(=O)(=O)N(C)C)ccc21	0.2	0.8	80*	16	.
CCCCc1ccc(-c2nc(-c3ccncc3)no2)cc1	0.3	0.2	67*	84*	.
CN1CCN(S(=O)(=O)c2cccc(C(=O)Nc3nc(-c4ccccc4)cs3)c2)CC1	0.6	0.8	36	21	4
CCCCC(NC(=O)c1ccccc1)C(=O)OCC(=O)N1c2ccccc2Sc2ccccc21 (configuration not stated)	0.1	0.6	94*	44	-1
COc1ccc(C(=O)NC2(C(F)(F)F)N=C3SCCN3C2=O)cc1 (configuration not stated)	1	1	5	4	2
COc1ccc(C(=O)CSc2nnc(-c3ccccc3)o2)cc1	1.3	0.9	-33	10	0
O=S(=O)(c1cnc[nH]1)N1CCN(c2ccccc2)CC1	0.5	0.4	48	64*	-3
O=C1CC(=O)N(CCc2ccc(F)cc2)C(=O)N1	0.9	1	14	0	2
CCn1c(SCC(=O)Nc2nc3ccccc3s2)nnc1-c1ccc(OC)cc1	1	1	3	-5	-4
CN(C)CCCNC(=O)c1cc(S(=O)(=O)N2CCOCC2)ccc1F	1.4	0.9	-39	7	5
CC(C)c1ccc(NC(=O)C(c2ccccc2)N2CCN(C=O)CC2)cc1 (configuration not stated)	1.1	1.1	-10	-13	0
COc1cc(NC(=O)CSc2nnnn2Cc2ccc3c(c2)OCO3)cc(OC)c1	1.1	1	-6	3	-2
Cc1ccccc1C(=O)Oc1cccc(Nc2ncnc3ccccc23)c1	.	.	.	.	-2
O=C(Nc1ccncc1)C1(c2ccccc2)CCCC1	0.1	0	95*	100*	5
Cc1cccc(OCC(=O)NCc2ccncc2)c1C	0.4	0.3	55*	74*	4
CCOCc1cn(CC(=O)c2ccc(Cl)cc2)c(C)nc1=N	1.2	1.1	-24	-13	-2
COc1ccccc1NS(=O)(=O)c1cc(C(=O)NCCN2CCOCC2)ccc1Cl	1.1	1.1	-11	-7	2
CCOC(=O)c1c(C(C)(C)C)oc2ccc(OCC#N)cc12	0.4	0.8	57*	20	-15
CCn1c(SCC(=O)c2ccc(OC)cc2)nnc1C1CC1	1.1	0.5	-8	55*	5
SMILES	CYP2C9 act	CYP2C19 activ	CYP2C9 inhib	CYP2C19 inh	EphB4 ephrin blk
Cc1ccc(C)n1-c1sc2c(c1C#N)CCC(C)C2 (configuration not stated)	0.9	0.9	7	6	-4
O=C(CSc1n[nH]c(-c2ccc(S(=O)(=O)N3CCCCC3)cc2)n1)Nc1nccs1	0.1	1	87*	4	11
Cc1cc(C)nc(/N=C2\NC(=O)CC(C(=O)O)N2CCc2c[nH]c3ccccc23)n1 (configuration not stated)	0.9	0.9	7	15	-2
COc1ccc(S(=O)(=O)N(c2onc(C)c2Cl)S(=O)(=O)c2ccc(OC)c(OC)c2)cc1OC	0.8	1	21	4	-1
CCC(=O)NCC(=O)OCC(=O)c1ccccc1	.	.	.	.	-3
CCCOC(=O)c1ccc2c(c1)C(=O)N(c1ccccc1)C2=O	0.9	0.7	15	32	2
Cc1cc(NCCN2CCCCC2)n2c(nc3ccccc32)c1C#N	0.9	1	9	1	-5
Cc1ccc2[nH]c(=O)c(C(c3nnnn3CC3CCCO3)N3CCc4ccccc4C3)cc2c1 (configuration not stated)	0.9	0.9	5	12	-5
CSc1cccc(NC(=O)CN2C(=O)c3ccccc3S2(=O)=O)c1	0.6	0.7	38	35	-2
Cc1cc(CSc2ccccc2)ccc1NC(=O)COc1ccccc1	0.8	0.9	21	11	-2
COc1ccc(/C=N/NC(=O)c2ccccc2O)cc1Cn1cc(Cl)cn1	0.5	0.9	51*	11	2
CCNC(=S)NNC(=O)c1csc2c1CCC(C)C2 (configuration not stated)	1.2	0.6	-22	41	4
COc1ccc(S(=O)(=O)N(CC(=O)N2CCN(c3ccccc3OC)CC2)c2ccccc2)cc1	0.1	0.2	87*	85*	.
NNC(=O)c1nc(-c2ccccc2)n2c1CCCCC2	0.8	0.6	24	41	8
CCCC(=O)c1c(NC(C)C)cc(C)oc1=O	2.2*	0.9	-122	8	.
CCC(=O)N1CCc2cc(S(=O)(=O)N3CCN(c4ccccn4)CC3)ccc21	0.7	0.8	28	19	0
Cc1cc(Cl)ccc1Oc1cccc(C(=O)/C(C#N)=C/N(C)C)c1	0.8	0.3	23	70*	0
Cc1cc(N2C(=O)CC(N3CCN(c4ccc(C(=O)c5cccs5)cc4)CC3)C2=O)no1 (configuration not stated)	0.4	0.8	59*	25	1
O=C1c2ccccc2C(=O)N1CCSc1nncs1	0.9	0.9	8	10	-1
CN(C)c1cccc(C(=O)NC2CCCCCC2)c1	1.2	0.8	-19	22	2
COCCN(C(=O)CSc1nnc(Nc2ccccc2F)s1)c1c(N)n(Cc2ccccc2)c(=O)[nH]c1=O	0.4	0.7	62*	32	13
CCn1cc([N+](=O)[O-])c(C(=O)Nc2ccc(Cn3nc(C)cc3C)cc2)n1	1	1.1	-4	-11	3
CC(O)CNc1nc2ccccc2n1-c1ncnc2sc3c(c12)CCC3 (configuration not stated)	0.6	0.6	44	38	0
CCOC(=O)c1c(C)[nH]c(N=Nc2ccccc2C)c1C	0	0.2	95*	83*	-2
O=C(c1csc2c1CCCC2)N1CCN(c2ccc(F)cc2)CC1	.	.	.	.	3
SMILES	CYP2C9 act	CYP2C19 activ	CYP2C9 inhib	CYP2C19 inh	EphB4 ephrin blk
O=C(Nc1ccc2c(c1)CCC2)c1cccc(S(=O)(=O)N2CCN(c3ccccc3)CC2)c1	0.3	0.5	68*	51*	2
CCc1nnc(NC(=O)CSc2nccn2-c2cccc(C)c2C)s1	0.5	0.7	53*	27	4
O=C(C(=O)N1CCCc2ccccc21)c1c[nH]c2ccccc12	1.5	0.3	-47	67*	8
CN(CCOC(=O)C1c2ccccc2Oc2ccccc21)C(C)(C)C	0.9	0.6	8	40	-5
COc1ccc(CNc2nc3nc(C)c(Cl)c(=O)n3[nH]2)cc1OC	0.2	1.1	76*	-14	0
COc1nc(NCCN2CCOCC2)nc(Nc2ccc([N+](=O)[O-])cc2)n1	0.8	0.9	16	8	0
